Screens from PubChem.
SARS PLP yeast: qHTS of Yeast-based Assay for SARS-CoV PLP; S. cerevisiae expressing SARS-CoV PLpro, growth rescue; 330,000 compounds, 0.19% hits; Potency, µM (doses to about 32.9 µM), without a hit: top-dose activity, positive = growth rescue, actives largely listed as activators; calls by dose curve; further: potency means the concentration at half of the fitted maximal effect; 0% is about no effect; nearly all actives have a fitted effect of over 55% in size
Cycloheximide cs: Cycloheximide Counterscreen for Small Molecule Inhibitors of Shiga Toxin | 300,000 compounds, 12% hits | max response, % | cell reporter, cycloheximide protein synthesis inhibition counterscreen; in the data active means max response mostly above about 13%, no sharp cut-off; inactive means mostly below about 14%; further: read at 38.3 µM for the half of the compounds with a filed dose; 0% is about no effect
NS1 function inh: qHTS Assay for Inhibitors of Influenza NS1 Protein Function | Potency, µM (doses to about 46.1 µM), for inactives: top-dose activity, positive = more growth | AID 2326, 2010 | 270,000 compounds, 0.4% hits; calls by dose curve; further: potency means the concentration at half of the fitted maximal effect; actives are rising curves; nearly all actives have a fitted effect of over 50% in size
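OD600 was taken as the measure of yeast growth restored by compound in an NS1-expressing S. cerevisiae strain. Cells had been washed out of glucose medium and diluted 1:100 into galactose -URA medium, pH 6.0.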
Pf growth 96h: Primary qHTS for delayed death inhibitors of the malarial parasite plastid, 96 hour incubation; P. falciparum luciferase reporter growth, 96 h; Potency, µM (highest dose often 28.7 µM), inactives show at the highest dose activity change, negative = inhibition, actives largely listed as inhibitors; 320,000 compounds, 6.9% hits; AID 504834, 2011; further: potency means the concentration at half of the fitted maximal effect; on the % scale 0 is the no-effect control and ±100 the full control effect
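Cell-based qHTS: luciferase-tagged P. falciparum in erythrocytes (2% hematocrit, 0.05% parasitemia final) incubated with compounds for 96 hours, 37 C, 5% CO2; luciferase detection reagent then added and luminescence measured.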
Pf growth 48h: Primary qHTS for delayed death inhibitors of the malarial parasite plastid, 48 hour incubation. P. falciparum luciferase growth in erythrocytes, 48 h. Potency, µM (highest dose often 28.7 µM), for inactives: at the highest dose activity change, negative = inhibition, actives largely listed as inhibitors. 310,000 compounds, 5.9% hits. AID 504832, 2011; further: potency means the concentration at half of the fitted maximal effect; on the % scale 0 is the no-effect control and ±100 the full control effect
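Read-out is firefly luciferase luminescence from an integrated reporter in P. falciparum, so falling signal marks reduced parasite growth. Infected erythrocytes were at 2% hematocrit and 0.1% parasitemia (final) in Albumax-supplemented RPMI 1640.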
Shiga toxin inh: A qHTS for Small Molecule Inhibitors of Shiga Toxin; inhibition, % at 38.7 µM; 290,000 compounds, 9.2% hits; Vero cells, Shiga toxin protein synthesis inhibition reporter; in the data active means inhibition mostly above about 28%, no sharp cut-off; inactive means mostly below about 43%; further: 0% is about no effect
* marks the source's active call; other numbers are inactive results; i = inactive; ? = inconclusive; / = not tested or not shown; [ ] = dose if it differs, or a comment. Compounds with a hit are over-represented: about 21% of the library has one in this group of screens. Unless noted, the call rests on the fitted dose curve; in most records, active means well fitted inhibition curve with a large enough effect; inconclusive means small, poorly fitted or top-dose-only effect, or another doubt; inactive means no such curve, though single readings can be large or run the other way.

SMILES | SARS PLP yeast | Cycloheximide cs | NS1 function inh | Pf growth 96h | Pf growth 48h | Shiga toxin inh
O=C(CCn1c(=S)[nH]c2cc3c(cc2c1=O)OCO3)N1CCN(c2ccccn2)CC1 | / | / | -33% | / | / | /
COc1cccc(C(=O)NCCNC(=O)c2ccco2)c1 | 1% | -3 | 4% | 20% | 9% | -9
CCC(C)[C@H](NC(=O)N1CCC(Cc2ccccc2)CC1)C(=O)O (stereo not given in full) | 3% | -4 | 4% | 22% | 5% | -16
OC(C#CCN1CCCC1)(c1ccccc1)c1ccccc1 | -1% | -2 | 7% | 9.5µM* | ? | -5
CN(C(=O)COC(=O)c1n[nH]c(=O)c2ccccc12)c1ccccc1 | -6% | / | / | 5% | -4% | /
CCOc1ncccc1C(=O)N(CC)CC(=O)NCc1ccc(F)cc1 | 2% | -4 | 25% | -2% | 9% | -13
COc1ccc(NC(=O)C2Cc3ccccc3O/C2=N\O)cc1 (stereo not given) | 0% | 51* | 4% | -15% | -32%[0.00184 µM] | 114*
COc1ccc(S(=O)(=O)N2CCCC(C(=O)NC3CC3)C2)cc1Cl (stereo not given) | 0% | -3 | -4% | ? | ? | -6
O=C(c1ccc(Cl)c(Cl)c1)c1cnc(Nc2ccccc2)s1 | -3% | 11 | -7% | 75% | 31% | -4
CN(CCOC(=O)/C=C/c1ccco1)Cc1ccccc1 | 0% | -1 | 3% | 53% | 32% | -2
Cc1c(C(=O)Nc2ccncc2)sc2nc(-c3ccccc3)cn12 | -5% | 18* | -37% | ? | 4.1µM* | 22
S=C(NCc1ccco1)Nc1cccc(Cl)c1 | -9% | 12 | -6% | 39% | -11% | 32*
Cc1nnsc1-c1c(C(=O)Oc2ccccc2)c(C)nn1-c1ccccc1 | 1% | 1 | -4% | 13µM* | 9.3µM* | -14
COC(=O)C1CCN(C(=O)C2CCN(C(=O)[C@H](C)NS(=O)(=O)c3ccc(C)cc3)CC2)CC1 | 1% | -2 | -15% | 12µM* | ? | -1
CC(C)(C)c1nc(CN2CCCCC2)cc(CN2CCCCC2)c1O | 1% | -2 | -6% | ? | 9.3µM* | -12
C/C(=N\NC(N)=S)C1=CCC2C3CC[C@H]4CC(O)CC[C@]4(C)C3CC[C@]12C (stereo not given in full) | -2% | 13 | -2% | 12µM* | / | 27
N#Cc1ccccc1NC(=O)COC(=O)c1cccs1 | 1% | / | / | / | / | /
O=C(Nc1cccc([N+](=O)[O-])c1)C1CCN(C(=O)Cc2ccccc2)CC1 | -2% | 1 | 2% | 55% | ? | -8
CCCCN(CC)C(=O)Cn1c(=O)sc2ccccc21 | -4% | -4 | 1% | / | -8% | -20
Cc1ccc(C(=O)NC2CCCCCC2)cc1N1CCCC1=O | 2% | 23* | -6% | ? | 0% | 14
Fc1ccc(OCc2nc3ccccc3s2)cc1 | 0% | 52* | / | ? | i | 114*
COc1cccc(NC(=O)Nc2ccc3c(c2)nnn3C)c1 | 3% | 32* | 6% | ? | 61% | 59*
Cc1ccc(C)c2nc3sc(C(=O)N4CCOCC4)c(N)c3cc12 | 0% | 27* | 0% | 16% | 2% | 58*
CCOC(=O)C(=O)NCC(c1ccco1)S(=O)(=O)c1cccs1 (stereo not given) | -1% | / | / | -1% | 10% | /
O=C1c2ccccc2C(=O)N1c1ccc(Cc2ccncc2)cc1 | 7% | 15* | -2% | -2% | 27% | 38
SMILES | SARS PLP yeast | Cycloheximide cs | NS1 function inh | Pf growth 96h | Pf growth 48h | Shiga toxin inh
COC(=O)c1cccc(C23CC4(C2)[C@H](CN(Cc2ccc(C(F)(F)F)cc2)[C@@H]4c2ccccc2)C3c2ccc(C(F)(F)F)cc2)c1 (stereo not given in full) | -6% | -5 | 12% | ? | 10µM* | 14
CC1CCCN(C(c2cccs2)c2nnnn2Cc2ccccc2)C1 (stereo not given) | -21% | -2 | -25% | ? | / | -8
N#CN=C1SCCN1Cc1ccc(Cl)nc1 | / | -6 | / | / | / | 3
CCn1c(SCc2ccccc2)nnc1-c1cccs1 | -4% | 13 | -21% | ? | 9.3µM* | 19
Cc1cc(C)c2cc(C#N)c(N3CCCN(C(=S)NCCCN(C)C)CC3)nc2c1 | 2% | -7 | 0% | 10µM* | -45% | -3
CCN(CC)C(=O)c1ccc(C(=O)Nc2ccc(F)cc2)cc1 | 0% | / | / | 32% | 5% | /
O=C(COc1ccc(Cl)cc1)N1CCCCCCC1 | -3% | 13 | 7% | ? | 49% | 7
Clc1ccc2c(c1)C(c1ccccc1Cl)=NCc1nnc(N3CCN(CCSc4ccccc4)CC3)n1-2 | -1% | 0 | 6% | 31% | -7% | -16
C=CCN1CC(c2nc3ccccc3n2Cc2cccc3ccccc23)CC1=O (stereo not given) | -2% | -5 | -70% | 12µM* | ? | -21
C[C@H](NCCc1ccc(O)cc1)[C@@H](O)c1ccc(O)cc1 | / | / | / | -12% | -6% | /
Cc1ccc(-n2c(SCC(=O)NCCN3C(=O)CSC3=O)nnc2-c2ccccc2)cc1 | -12% | 4 | -2% | 15µM* | -11% | 14
O=C(O)[C@H]1CCCN1C(=O)c1ccccc1N1C(=O)[C@@H]2Cc3c([nH]c4ccccc34)C(c3cccc(Cl)c3)N2C1=O (stereo not given in full) | 2% | -3 | ? | ? | ? | -2
CCOc1ccc(-c2c(C(=O)N/N=C/c3cccc(Br)c3)nnn2-c2nonc2N)cc1 | -3% | 1 | 9% | 2.9µM* | ? | 2
N#Cc1c(NC(=O)/C=C/c2ccco2)sc2c1CCCC2 | -2% | 51* | 13% | 9% | 275% | 67*
Cc1sc2nc3ccc(N4CCCCC4)nn3c(=O)c2c1C | -10% | 30* | -4% | ? | ? | 68*
CC1CCCCN1C(=O)c1ccc(C(=O)N2CCCCC2C)cc1 (stereo not given) | 6% | 10 | 4% | ? | -3% | -17
COc1ccc(C2=NOC(Cn3nc(C(=O)NCc4cccc(C(F)(F)F)c4)cc3-c3ccccc3)C2)cc1 (stereo not given) | -2% | / | / | 4.7µM* | 4.7µM* | /
CC(=O)N1N=C(c2ccc(NS(C)(=O)=O)cc2)CC1c1ccc2nccnc2c1 (stereo not given) | 0% | -2 | 0% | ? | 4% | -7
OC1OC[C@@H](O)[C@H](O)[C@H]1O (stereo not given in full) | / | -7 | / | 0% | 11% | -7
O=C(O)c1ccc(NC(=O)c2cccc(S(=O)(=O)Nc3ccc(C(=O)O)cc3)c2)cc1 | 6% | 0 | 4% | 216% | 3% | -2
Cc1nc(NC(=S)NC(=O)c2cncc(Br)c2)ccc1Br | 0% | 1 | 3% | 35% | 38% | 10
C#CC(C)(CC)NC(=O)Cn1nnc(-c2ccc(S(C)(=O)=O)cc2)n1 (stereo not given) | 0% | -4 | -9% | 87% | 12% | -10
CCN1CCCC1CNC(=O)C(=O)Nc1ccccc1 (stereo not given) | 1% | 29* | / | ? | 96% | 86*
c1ccc(-c2cn3c4c(sc3n2)CCCC4)cc1 | -30% | 12* | -38% | -16% | -15% | -2
Cc1nnc(Cl)c2nn(-c3ccccc3)c(C)c12 | -10% | 4 | 10% | 0.59µM* | 0.33µM* | -4
